Source: PubChem BioAssay (Tox21)
Results filed as inconclusive are left out. The source made the active and inactive calls. Unless noted, the call rests on the fitted dose curve; in most records, active means well fitted curve in the direction sought with a large enough effect in the repeat runs; inconclusive means weak or mixed curves; inactive means no such curve, though single readings can be large; an effect the other way counts as inactive or inconclusive.

Assays:
[1] = target: Luciferin 4-monooxygenase (Photinus pyralis) (UniProt P08659); assay: qHTS assay to identify small molecule inhibitors of firefly luciferase (AID 1224835); further: nearly all actives have a fitted effect of over 25% in size
Sequence of Luciferin 4-monooxygenase (Photinus pyralis) (P08659 whole entry, looked up): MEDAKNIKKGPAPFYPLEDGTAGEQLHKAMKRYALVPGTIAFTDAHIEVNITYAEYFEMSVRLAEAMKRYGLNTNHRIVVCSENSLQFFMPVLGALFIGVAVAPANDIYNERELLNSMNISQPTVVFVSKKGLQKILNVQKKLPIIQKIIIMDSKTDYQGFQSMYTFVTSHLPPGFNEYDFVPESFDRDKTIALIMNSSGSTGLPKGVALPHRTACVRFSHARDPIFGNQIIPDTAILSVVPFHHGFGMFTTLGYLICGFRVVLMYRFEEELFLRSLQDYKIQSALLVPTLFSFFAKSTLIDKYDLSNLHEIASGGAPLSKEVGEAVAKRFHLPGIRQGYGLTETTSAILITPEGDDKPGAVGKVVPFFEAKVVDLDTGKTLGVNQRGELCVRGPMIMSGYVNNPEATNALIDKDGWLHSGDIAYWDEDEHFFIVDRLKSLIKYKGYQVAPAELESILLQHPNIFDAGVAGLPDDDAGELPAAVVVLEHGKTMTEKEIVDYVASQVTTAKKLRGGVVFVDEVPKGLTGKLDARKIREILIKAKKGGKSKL
Summary of the method: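 Biochemical qHTS: compounds run as interplate titrations against purified firefly enzyme, with D-luciferin and ATP each at its KM concentration. Light output recorded by CCD imaging.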

[2] = qHTS assay to identify small molecule agonists of the constitutive androstane receptor (CAR) signaling pathway - cell viability counter screen (AID 1224836); further: nearly all actives have a fitted effect of over 45% in size
Summary of the method: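 23 h treatment, 37 C, 5% CO2. Cell line: HepG2 stably expressing hCAR with a CYP2B6-2.2kb construct. Co-treatment: PK11195, 0.75 uM final. Read-out: CellTiter-Fluor fluorescence intensity.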

[3] = qHTS assay to identify small molecule antagonists of the constitutive androstane receptor (CAR) signaling pathway - cell viability counter screen (AID 1224837); further: nearly all actives have a fitted effect of over 45% in size
Summary of the method: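 HepG2 cells stably expressing hCAR and a CYP2B6-2.2kb reporter were plated and pre-incubated 4 hr at 37 C/5% CO2, then given compounds at 15 concentrations plus 50 nM CITCO (final). After 23 hr, viability was read by CellTiter-Fluor fluorescence.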

[4] = target: Nuclear receptor subfamily 1 group I member 3 (Homo sapiens) (UniProt Q14994); assay: qHTS assay to identify small molecule antagonists of the constitutive androstane receptor (CAR) signaling pathway (AID 1224838); further: nearly all actives have a fitted effect of over 40% in size
Sequence of Nuclear receptor subfamily 1 group I member 3 (Homo sapiens) (Q14994 whole entry, looked up): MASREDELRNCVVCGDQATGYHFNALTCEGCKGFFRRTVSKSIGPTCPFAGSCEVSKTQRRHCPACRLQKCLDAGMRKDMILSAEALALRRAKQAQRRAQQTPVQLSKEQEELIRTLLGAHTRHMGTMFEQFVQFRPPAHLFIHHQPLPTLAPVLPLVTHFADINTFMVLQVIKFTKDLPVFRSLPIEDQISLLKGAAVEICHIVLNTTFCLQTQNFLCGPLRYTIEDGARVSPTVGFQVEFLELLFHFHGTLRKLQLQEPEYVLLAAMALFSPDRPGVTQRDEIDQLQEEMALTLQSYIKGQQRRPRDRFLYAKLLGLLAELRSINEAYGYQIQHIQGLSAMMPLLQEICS
Summary of the method: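 HepG2 cells stably co-transfected with hCAR and a CYP2B6-2.2kb luciferase reporter were seeded 4 h before compound addition at 15 concentrations. Cells were stimulated with 50 nM CITCO (final) for 24 h at 37 C; luciferase luminescence was then read.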

[5] = target: Nuclear receptor subfamily 1 group I member 3 (Homo sapiens) (UniProt Q14994); assay: qHTS assay to identify small molecule agonists of the constitutive androstane receptor (CAR) signaling pathway (AID 1224839);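 further: HepG2 cells stably carrying human CAR and a CYP2B6 luciferase reporter; nearly all actives have a fitted effect of over 15% in size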
Summary of the method: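 Compounds tested at 15 concentrations on HepG2 cells stably harbouring hCAR and CYP2B6-2.2kb reporter constructs, co-treated with PK11195 (0.75 uM final), 24 h at 37 C; luminescent reporter signal quantified.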

[6] = qHTS assay to identify small molecule antagonists of the estrogen related receptor signaling pathway with the pleiotropic PPARgamma coactivator (PGC) from Tox21 10K library - cell viability counter screen (AID 1224840; active means well fitted cell-killing curve with a large enough effect in the repeat runs, not every such curve was filed as active; further: nearly all actives have a fitted effect of over 40% in size)
Summary of the method: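 PGC/ERR cells were seeded at 2,000 cells/well and left 6 hours at 37 C/5% CO2 before pin-tool addition of compounds in DMSO. After 17.5 hours at 37 C, CellTiter-Fluor was added and fluorescence read 30 minutes later.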

[7] = target: Thyrotropin receptor (Homo sapiens) (UniProt P16473); assay: qHTS assay to identify small molecule agonists of the thyroid stimulating hormone receptor (TSHR) signaling pathway (AID 1224843; calls by dose curve; further: nearly all actives have a fitted effect of over 45% in size)
Sequence of Thyrotropin receptor (Homo sapiens) (P16473 whole entry, looked up): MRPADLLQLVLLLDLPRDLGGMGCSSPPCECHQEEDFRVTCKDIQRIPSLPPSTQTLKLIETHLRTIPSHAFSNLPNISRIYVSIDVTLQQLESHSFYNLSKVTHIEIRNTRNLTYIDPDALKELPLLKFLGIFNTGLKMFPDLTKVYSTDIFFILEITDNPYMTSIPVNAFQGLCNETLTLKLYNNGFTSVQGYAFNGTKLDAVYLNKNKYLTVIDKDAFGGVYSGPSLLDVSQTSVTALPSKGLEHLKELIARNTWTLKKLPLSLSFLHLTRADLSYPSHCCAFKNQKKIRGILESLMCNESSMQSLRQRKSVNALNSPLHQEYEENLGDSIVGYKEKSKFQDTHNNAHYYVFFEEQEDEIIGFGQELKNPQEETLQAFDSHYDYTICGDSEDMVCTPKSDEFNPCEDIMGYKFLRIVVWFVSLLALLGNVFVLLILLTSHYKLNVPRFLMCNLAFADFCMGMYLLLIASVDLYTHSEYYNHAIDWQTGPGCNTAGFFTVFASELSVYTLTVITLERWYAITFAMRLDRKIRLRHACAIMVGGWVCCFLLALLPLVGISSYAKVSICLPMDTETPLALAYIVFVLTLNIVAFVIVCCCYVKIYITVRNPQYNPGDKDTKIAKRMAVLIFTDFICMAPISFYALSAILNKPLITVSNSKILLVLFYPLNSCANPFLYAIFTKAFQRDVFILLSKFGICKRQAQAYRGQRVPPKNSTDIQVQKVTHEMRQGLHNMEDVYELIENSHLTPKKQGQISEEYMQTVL
Summary of the method: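 TSHR-HEK293 cells in agonist mode, 30 min room-temperature step, then cAMP measured by competitive HTRF (cAMP-d2 with anti-cAMP cryptate) after 1 h at room temperature. Tested at 15 concentrations in triplicate.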

[8] = qHTS assay to identify small molecule agonists of the hypoxia (HIF-1) signaling pathway - cell viability counter screen (AID 1224844; calls by dose curve; further: nearly all actives have a fitted effect of over 50% in size)
Summary of the method: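 HRE-bla ME-180 cells in medium with 0.5% dialyzed FBS were preincubated 5 hrs at 37C, exposed to compounds for 17 hrs, then viability was read as CellTiter-Glo luminescence after 30 min at room temperature, in the reporter wells.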

[9] = qHTS assay to identify small molecule agonists of H2AX (AID 1224845; active means well fitted activation curve with a large enough effect in the signal ratio in the repeat runs, not every such curve was filed as active; the % refers to the signal ratio)
Summary of the method: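 Wild-type CHO-K1 cells, plated overnight, exposed 3hr at 37C to 15 concentrations (0.76% DMSO final). Lysed, then HTRF anti-pH2AX (S139) cryptate and anti-H2AX-d2 antibodies, 24 hr room temperature; 665/620 nm emission read.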

[10] = qHTS assay to identify small molecule agonists of the hypoxia (HIF-1) signaling pathway (AID 1224846; active means well fitted activation curve with a large enough effect in the signal ratio in the repeat runs, not every such curve was filed as active; the % refers to the signal ratio)
Summary of the method: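 HRE-bla ME-180 cells (beta-lactamase reporter under hypoxia response element) were plated at 2,000 cells/well in medium with 0.5% dialyzed FBS, rested 5 hrs, then given compounds in DMSO for 17 hrs at 37C, 5% CO2. Reporter induction was read with CCF4-AM FRET substrate.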

[11] = qHTS assay to identify small molecule agonists of H2AX - cell viability counter screen (AID 1224847; calls by dose curve; further: top concentration of the series differs between compounds; nearly all actives have a fitted effect of over 30% in size)
Summary of the method: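 Compounds tested at 15 concentrations were incubated 3 hr at 37C with wild-type CHO-K1 cells; cellular ATP-based luminescence (CellTiter-Glo) indicated viability.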

[12] = qHTS RealTime-Glo MT Cell Viability Assay in HepG2 cells - 24 hour (AID 1224867); further: nearly all actives have a fitted effect of over 50% in size
Summary of the method: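 Tox21 10K library screened in qHTS format on HepG2 cells carrying RealTime-Glo reagents. Compounds were added after a 5 h preincubation, and the luminescent signal from continuous culture was measured repeatedly during 40 h treatment.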

[13] = qHTS RealTime-Glo MT Cell Viability Assay in HEK293 cells - 32 hour (AID 1224868); further: top concentration of the series differs between compounds; nearly all actives have a fitted effect of over 50% in size
Summary of the method: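 Luminescence generated by NanoLuc from substrate produced by living HEK293 cells served as the viability signal. Each value reflects the reading at its stated time point during continuous 40 h compound exposure at 37 C.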

[14] = A CellTox Green Cytotoxicity Assay to monitor cytotoxicity in HEK293 cells - 0 hour (AID 1224869); further: nearly all actives have a fitted effect of over 50% in size
Summary of the method: (§1)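 HEK293 cells premixed with CellTox Green dye were seeded at 600 cells/well and left 5 h at 37 C/5% CO2 before pin transfer of 23 nL compound in DMSO. Fluorescence from dye bound to dead-cell DNA was read during 40 h treatment.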

[15] = qHTS RealTime-Glo MT Cell Viability Assay in HepG2 cells - 40 hour (AID 1224870); further: nearly all actives have a fitted effect of over 50% in size
Summary of the method: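 HepG2 cells (600/well) mixed with RealTime-Glo MT reagent, settled 5 h at 37 C/5% CO2 before compound addition. Nonlytic NanoLuc luminescence from viable-cell prosubstrate reduction read repeatedly during 40 h treatment at 37 C.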

[16] = A CellTox Green Cytotoxicity Assay to monitor cytotoxicity in HEK293 cells - 40 hour (AID 1224871); further: nearly all actives have a fitted effect of over 45% in size
Summary of the method: as §1

[17] = qHTS assay to identify small molecule antagonists of the estrogen related receptor signaling pathway with the pleiotropic PPARgamma coactivator (PGC) from Tox21 10K library (AID 1224841; call rule not given here)
Summary of the method: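 PGC/ERR reporter cells were seeded at 2,000 cells/well and held 6 hours at 37 C/5% CO2 before pin-tool addition of compounds in DMSO. After 18 hours at 37 C, One-Glo was added and luminescence read after 30 minutes at room temperature.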

[18] = qHTS assay to identify small molecule agonists of the estrogen related receptor signaling pathway with the pleiotropic PPARgamma coactivator (PGC) from Tox21 10K library (AID 1224842); further: nearly all actives have a fitted effect of over 15% in size
Summary of the method: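 PGC/ERR reporter cell line, 2,000 cells per well, incubated 6 h at 37 C before 23 nL compound in DMSO was added. After 18 h at 37 C, One-Glo luminescence read following 30 min at room temperature.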

[19] = qHTS assay to identify small molecule antagonists of the estrogen related receptor (ERR) signaling pathway from Tox21 library (AID 1224848); further: nearly all actives have a fitted effect of over 50% in size
Summary of the method: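 ERR reporter cell line (from NTP) seeded 2,000 cells/well, rested 6 h at 37 C/5% CO2, then pin-dosed with compounds in DMSO. After 18 h at 37 C, ONE-Glo added; luminescence read after 30 min at room temperature.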

[20] = qHTS assay to identify small molecule agonists of the estrogen related receptor (ERR) signaling pathway from Tox21 library (AID 1224849; calls by dose curve; further: nearly all actives have a fitted effect of over 15% in size); details: ERR reporter cell line, ONE-Glo luciferase, 18 h; at 92.4 µM (top of the series) unless noted
Summary of the method: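 ERR reporter cell line (NTP) seeded, rested 6 h at 37 C/5% CO2, then pinned with Tox21 compounds in DMSO. After 18 h at 37 C, ONE-Glo luciferase luminescence was read following 30 min at room temperature.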
On the % scale 0 is the no-effect control and ±100 the full control effect.

O=C1CCCC(=O)O1
inactive: Potency [1] | Potency [2] | Potency [3] | outcome [4] | Potency [5] | outcome [6] | Potency [7] | outcome [8] | outcome [9] | outcome [10] | Potency [11] | outcome [12] | Potency [13] | outcome [14] | outcome [15] | Potency [16]

Cc1ccc(C=O)cc1C
inactive: Potency [1] | Potency [2] | Potency [3] | outcome [4] | Potency [5] | outcome [6] | Potency [7] | outcome [8] | outcome [9] | outcome [10] | outcome [12] | Potency [13] | outcome [14] | outcome [15] | Potency [16]

FC(F)(F)c1ccccc1-n1ccnc1
inactive: Potency [1] | Potency [2] | Potency [3] | outcome [4] | Potency [5] | outcome [6] | outcome [8] | outcome [9] | outcome [12] | Potency [13] | outcome [14] | outcome [15] | Potency [16]

O=S(=O)(O)c1ccc2cc(O)c(S(=O)(=O)O)cc2c1
inactive: Potency [1] | Potency [2] | Potency [3] | outcome [4] | Potency [5] | outcome [6] | Potency [7] | outcome [8] | outcome [9] | outcome [10] | Potency [11] | outcome [12] | Potency [13] | outcome [14] | outcome [15] | Potency [16]

CCC(CC)CO
inactive: Potency [1] | Potency [2] | Potency [3] | outcome [4] | Potency [5] | outcome [6] | Potency [7] | outcome [8] | outcome [9] | outcome [10] | Potency [11] | outcome [12] | Potency [13] | outcome [14] | outcome [15] | Potency [16]

O=C(OCc1ccccc1)C(=O)OCc1ccccc1
inactive: Potency [1] | Potency [2] | Potency [3] | outcome [4] | outcome [6] | Potency [17] | outcome [18] | outcome [8] | outcome [9] | outcome [10] | Potency [11] | Potency [19] | activity change, positive = activation [20] 0.466% | outcome [12] | Potency [13] | outcome [14] | outcome [15] | Potency [16]

CC(CN)CC(C)(C)CCN (configuration not stated)
inactive: Potency [1] | Potency [2] | Potency [3] | outcome [4] | Potency [5] | outcome [6] | outcome [8] | outcome [9] | outcome [10] | Potency [11] | outcome [12] | Potency [13] | outcome [14] | outcome [15] | Potency [16]

CC(N)C(=O)OC(C)(C)Cc1ccc(Cl)cc1 (configuration not stated)
inactive: Potency [1] | Potency [2] | Potency [3] | outcome [4] | Potency [5] | Potency [7] | outcome [8] | outcome [9] | outcome [10] | outcome [12] | Potency [13] | outcome [15] | Potency [16]
